KB-V1 MDR tox: KB-V1 MDR subline cytotoxicity; Potency, µM (doses to about 46.1 µM), actives largely listed as cytotoxic; KB-V1 MDR cells viability, CellTiter-Glo, 72 h; actives 3.4% (n = 400,000); note: nearly all actives have a fitted effect of over 60% in size
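Following 72 h at 37 degrees C with compound, KB-V1 cell viability was read by CellTiter-Glo luminescence, medium being phenol-red-free DMEM plus 10% FBS; concentration-response parameters came from normalized, curve-fitted qHTS data.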
SW480 rerep: induces DNA re-replication in SW480 colon adenocarcinoma cells; AID 624297; Potency, µM (doses to about 46.1 µM), hits mostly activators; actives 1.8% (n = 340,000); SW480 DNA re-replication, Hoechst DNA content imaging, 48 h; note: nearly all actives have a fitted effect of over 55% in size
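Hoechst fluorescence of nuclei (405 nm excitation, 500-530 nm emission) measured by plate-scanning imager after 48 hr compound exposure at 37 C; re-replication scored as increased number of nuclei with elevated intensity.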
IL-1B inflam inh: inhibitors of inflammasome signaling (IL-1 beta secretion); activity change, % at 57.5 µM; AID 743279; actives 4.7% (n = 360,000); THP-1 LPS/ATP IL-1B secretion, AlphaLISA, 16 h; stronger effect = lower value; in the data active = activity change below about -50%; inconclusive = mostly about -30% to -49%
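THP-1 cells pretreated 1 hr with compounds (up to 57.5 uM final), then stimulated with LPS (250 ng/mL final) plus ATP (1.25 mM final); secreted IL-1B measured by AlphaLISA after 16 hr, decreased signal indicating inhibition.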
MCF10A rereplic: DNA re-replication induction in MCF 10a cells | MCF 10A DNA re-replication, Hoechst nuclear intensity, 48 h | actives 2.9% (n = 350,000) | Potency, µM (series often up to 46.1 µM), actives largely listed as activators; note: nearly all actives have a fitted effect of over 50% in size
KB-3-1 tox: KB-3-1 parental cell cytotoxicity; KB-3-1 viability, CellTiter-Glo ATP luminescence, 72 h; Potency, µM (series often up to 46.1 µM), usual class: cytotoxic; actives 1.4% (n = 400,000); AID 1347075; note: nearly all actives have a fitted effect of over 60% in size
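Using CellTiter-Glo luminescence, growth of non-resistant KB-3-1 adenocarcinoma cells is assessed 72 h after pin-tool compound addition at 37 °C. Normalized responses across the concentration series yield fitted curves.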
A number is an active result; 0 = inactive; ? = inconclusive; - = no result shown; ! = not confirmed by another sample; [ ] = another dose, or the depositor's remark. Sampled rows, rich in hits. Any-hit rate of the full collection: about 9.9%. Unless noted, calls come from the whole dose curve; as a rule, active = well fitted curve in the direction sought with a large enough effect; inconclusive = small, poorly fitted or top-dose-only effect, or another doubt; inactive = no such curve, though single readings can be large; an effect the other way counts as inactive or inconclusive.

SMILES	KB-V1 MDR tox	SW480 rerep	IL-1B inflam inh	MCF10A rereplic	KB-3-1 tox
COc1ccc(NC(=O)C2=Cc3cccc(OC)c3OC2)cc1	?	0	0	0	0
COc1ccc(N2CCCC2)c(NC(=O)c2ccc([N+](=O)[O-])o2)c1	?	?	-71	?	?
COCCNC(=O)/C(C#N)=C/c1ccc(SC)cc1	0	0	?	0	?
CCN(CC)CCN(C(=O)c1ccc2c(c1)OCCO2)c1nc2c(Cl)cccc2s1	0	0	-66	0	0
O=S(=O)(Nc1ccc(-c2ccc(N3CCCC3)nn2)cc1)c1cc(F)ccc1F	0	-	-	-	0
Cc1cc(NC(=O)CN2C(=O)NC(c3ccccc3)(c3ccc(C)c(C)c3)C2=O)no1 (stereo not given)	0	0	0	0	0
Cc1cccc(NC(=O)/C(C#N)=C/c2cn(CC(=O)NCc3ccco3)c3ccccc23)c1	0	?	0	8.2µM	0
Cn1c(Oc2ccc(Cl)cc2)c(C=O)c2ccccc21	?	0[9.22 µM]	-95	?	21µM
CCOc1ccc(NC(=O)CCc2c(C)nc3cc(-c4ccccc4OC)nn3c2C)cc1	0	-	-	-	0
COC(=O)c1ccc(COC(=O)CNC(=O)CNC(=O)c2ccc(OC)cc2)cc1	0	0	-67.3	0	0
CCOc1ccc(N(CC(=O)Nc2ccc(C)c(F)c2)C2=NC3CS(=O)(=O)CC3S2)cc1 (stereo not given)	0	0	0	?	0
CCCCN(C)CCN1C(=O)C2C(C(=O)Nc3ccc(Cl)cc3)C3C=CC2(O3)C1C(=O)NC1CCCCC1 (stereo not given)	0	0	-60	?	0
COc1ccc(C)cc1NC(=O)COCc1cc(-c2ccc(F)cc2)on1	0	-	-	-	0
O=C(C1=C[C@H](c2ccccc2)C[C@H](OCc2ccc(CO)cc2)O1)N1CCN(Cc2ccc3c(c2)OCO3)CC1	?	0[9.22 µM]	-53	?	?
c1ccc(OCCn2c(-c3ccco3)nc3ccccc32)cc1	0	0	0	0	0
O=C(NCc1ccccc1F)c1sc2ncccc2c1-n1cccc1	0	-	-	-	0
COC(=O)c1ccc2nc(-c3cccc(Cl)c3)c(Cc3cccc(F)c3)n2c1	0	-	0	-	0
CCOC(=O)C1=C(C)N=c2s/c(=C\c3ccc(OCC(=O)O)cc3)c(=O)n2C1c1ccc(Cl)cc1 (stereo not given)	0	0[1.84 µM]	0	18µM	0
c1ccc(-c2nc(-n3ccnc3)nc(-n3ccnc3)n2)cc1	?	0	-84	?	0
CCc1cc(C(=O)NNC(=S)Nc2cccc(C)c2)cs1	0	0	0	?	0
Fc1cc2nc(-c3ccncc3)[nH]c2cc1F	0	0	0	0	0
CN(C(=S)NC(=O)/C=C/c1ccc(F)cc1)C1CCCCC1	0	0	-66.3	0	0
Cc1cc2ncn(-c3ncnc4sc5c(c34)CCCC5)c2cc1C	0	0	0	0	0
Cc1cccn2c(=O)c3cc(C(=O)NCCN4CCOCC4)c(=N)n(CCCN4CCOCC4)c3nc12	0	1.16µM	0	?	0
O=S(=O)(Nc1nc2ccccc2nc1Nc1ccccc1Br)c1ccccc1	0	-	-	-	0
SMILES	KB-V1 MDR tox	SW480 rerep	IL-1B inflam inh	MCF10A rereplic	KB-3-1 tox
CCCCN(C(=O)CSCc1ccc(C)cc1)c1c(N)n(CCC)c(=O)[nH]c1=O	0	0	0	0	0
Cc1ccc(O)c(C(=O)c2cc(C#N)c(=O)n(-c3nccs3)c2)c1	?	0	0	12µM	?
O=C1CC(c2ccc(Cl)cc2)CC(=O)C1CS(=O)(=O)c1ccccc1 (stereo not given)	0	0	-58	?	0
COc1ccc2nc(NC(=O)C3CCN(S(=O)(=O)c4cccs4)CC3)sc2c1	23.1µM	0	-74.6	0	?
O=C(O)c1ccc(NC(=S)NCc2ccccc2)cc1	?	0	0	0	0
Cn1ccc2cc(S(=O)(=O)N3CCN(C(=O)Nc4cccc(F)c4)CC3)ccc21	0	-	-	-	0
COc1ccc(C(=O)COc2ccccc2C#N)cc1	0	0	0	16.4µM	0
c1ccc(-c2nnc(CN3CCN(c4ccccc4)CC3)o2)cc1	?	0	0	0	0
Cc1ccc(Cn2nnnc2CN2CCC(NC(=O)c3ccc(Br)cc3)CC2)cc1	18µM	0	0	0	0

Compound activity as filed in PubChem.
